The results in this text go back to PubChem BioAssay AID1159580 (chemical genetic matrix, 2015).

About 2,000 (36%) of roughly 5,500 compounds were called active. About 18% were inconclusive and are not listed. Some of the results follow. Unmarked numbers belong to inactive results. Cut-off read from the data, not from the text of the source: active = normalized growth mostly below about 0.91 (no sharp cut-off); inconclusive = no clear call, values can overlap the other calls; inactive = mostly above about 0.92.

The experiment can be described thus: chemical genetic growth profiling, strain panel (AID 1159580).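 Note: tested at 20 µM; growth read once vehicle control cultures reached saturation at 30 °C; 1 = growth at the plate median or of vehicle wells; lower values mean less growth of the strain.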 To be noted: S. cerevisiae deletion strains, growth OD.

With `COc1ccc2c(c1)CCC1C2CC[C@@]2(C)C1CC[C@@H]2NCCCCCCN1C(=O)C=CC1=O` (stereo partly drawn), the normalized growth runs as follows: (locus YAL013W, strain DEP1, hits give low values) 0.989; (locus YAL040C, strain CLN3, hits give low values) 0.444 (active); (locus YCL061C, strain MRC1 (second series), hits give low values) 0.998; (locus YDR150W, strain NUM1, hits give low values) 0.976; (locus YDR363W, strain ESC2, hits give low values) 0.988; (locus YER002W, strain NOP16, hits give low values) 0.843 (active). For the same compound, the normalized growth is, setting by setting: (locus YJR075W, strain HOC1, hits give low values) 0.997; (locus YMR307W, strain GAS1, hits give low values) 0.93; (locus YNL197C, strain WHI3, hits give low values) 1.07; (locus YNL224C, strain SQS1, hits give low values) 0.256 (active); (locus YNL322C, strain KRE1, hits give low values) 0.984; (locus YOR083W, strain WHI5 (second series), hits give low values) 1.02. The normalized growth (locus YPL241C, strain CIN2, hits give low values) was 0.993.
